Experimental data reported in PubChem BioAssay (Tox21).
Unmarked numbers belong to inactive results. Records with an inconclusive call do not appear. Where a call stands in place of a potency, no number is given. The source made the active and inactive calls. Unless noted, the call rests on the fitted dose curve; in most records, active means well fitted curve in the direction sought with a large enough effect in the repeat runs; inconclusive means weak or mixed curves; inactive means no such curve, though single readings can be large; an effect the other way counts as inactive or inconclusive.

Legend:
[1] = qHTS assay to identify small molecule agonists of the RXR signaling pathway - cell viability counter screen (AID 1159529);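 further: HEK 293T cells carrying an RXR-alpha UAS beta-lactamase reporter; nearly all actives have a fitted effect of over 50% in size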
Summary of the method: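 Counter screen: CellTiter-Glo luminescence. Cells: RXR-alpha-UAS-bla HEK 293T. Medium: 2% charcoal-stripped FBS. Treatment: 16 h, 37 C. Reagent incubation: 30 min, RT.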

[2] = qHTS assay to identify small molecule antagonists of the retinoid acid receptor (RAR) signaling pathway - cell viability counter screen (AID 1159551); further: nearly all actives have a fitted effect of over 35% in size
Summary of the method: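 Following overnight attachment, C3RL4 reporter cells received DMSO-dissolved compounds and then retinol (1 uM final). Six hours later at 37 C, ATP content was measured by CellTiter-Glo luminescence.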

[3] = qHTS assay to identify small molecule antagonists of the retinoic acid receptor (RAR) signaling pathway (AID 1159552; further: nearly all actives have a fitted effect of over 50% in size)
Summary of the method: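 Antagonism of retinol-induced RARE reporter activity was measured in C3RL4 cells. Exposure to compounds and 1 uM final retinol lasted 6 hr at 37 C, with luminescence as endpoint.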

[4] = qHTS assay to identify small molecule agonists of the retinoic acid receptor (RAR) signaling pathway (AID 1159553); further: potency means the concentration at half of the fitted maximal effect
Summary of the method: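 Cell line C3RL4, RARE luciferase reporter. Treatment: compounds in DMSO, 6 hr, 37 C, 5% CO2, after overnight plating. Detection: luminescence, 30 min RT after reagent.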

[5] = qHTS assay to identify small molecule antagonists of the estrogen related receptor (ERR) signaling pathway from Tox21 library - cell viability counter screen (AID 1224834); further: nearly all actives have a fitted effect of over 30% in size
Summary of the method: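 Viability readout (CellTiter-Fluor fluorescence, 30 min at 37 C) multiplexed with the ERR assay; cells treated 17.5 h at 37 C with compounds delivered in DMSO.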

[6] = biological target: Luciferin 4-monooxygenase (Photinus pyralis) (UniProt P08659); test: qHTS assay to identify small molecule inhibitors of firefly luciferase (AID 1224835); further: nearly all actives have a fitted effect of over 25% in size; further: potency means the concentration at half of the fitted maximal effect
Summary of the method: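 Quantitative HTS format; KM concentrations of both substrates. Purified P. pyralis FLuc activity quantified from luminescence images.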

[7] = qHTS assay to identify small molecule agonists of the constitutive androstane receptor (CAR) signaling pathway - cell viability counter screen (AID 1224836); further: nearly all actives have a fitted effect of over 45% in size
Summary of the method: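 Double-stable HepG2 hepatoma cells (hCAR plus CYP2B6-2.2kb) are treated for 23 h at 37 C with test compounds in 15-point concentration series. PK11195 at 0.75 uM final is co-added. Cell viability is quantified by CellTiter-Fluor.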

[8] = biological target: Nuclear receptor subfamily 1 group I member 3 (Homo sapiens) (UniProt Q14994); test: qHTS assay to identify small molecule antagonists of the constitutive androstane receptor (CAR) signaling pathway (AID 1224838);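 further: HepG2 cells stably expressing hCAR with CYP2B6 luciferase reporter stimulated by CITCO; nearly all actives have a fitted effect of over 40% in size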
Summary of the method: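 Quantitative HTS in double-stable HepG2-CYP2B6-hCAR cells. After 4 h plating, cells get compound (15 concentrations) and CITCO at 50 nM final, incubate 24 h at 37 C, then ONE-Glo luminescence is read.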

[9] = biological target: Nuclear receptor subfamily 1 group I member 3 (Homo sapiens) (UniProt Q14994); test: qHTS assay to identify small molecule agonists of the constitutive androstane receptor (CAR) signaling pathway (AID 1224839); further: nearly all actives have a fitted effect of over 15% in size; further: potency means the concentration at half of the fitted maximal effect;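 on activation: HepG2 cells stably carrying human CAR and a CYP2B6 luciferase reporter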
Summary of the method: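 Readout: firefly luciferase luminescence via ONE-Glo. System: HepG2 double-stable for hCAR and CYP2B6-2.2kb. Conditions: 15-point compound titration, PK11195 at 0.75 uM final, 24 h incubation.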

[10] = biological target: Thyrotropin receptor (Homo sapiens) (UniProt P16473); test: qHTS assay to identify small molecule agonists of the thyroid stimulating hormone receptor (TSHR) signaling pathway (AID 1224843; calls by dose curve; further: nearly all actives have a fitted effect of over 45% in size)
Summary of the method: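 TSHR-expressing HEK293 cells (800 per well) were exposed to compounds for 30 min at room temperature. cAMP was then detected by HTRF competition with cAMP-d2 and anti-cAMP cryptate, read after 1 h at room temperature. Fifteen concentrations, triplicate.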

[11] = qHTS assay to identify small molecule agonists of the hypoxia (HIF-1) signaling pathway - cell viability counter screen (AID 1224844; calls by dose curve; further: nearly all actives have a fitted effect of over 50% in size)
Summary of the method: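 Luminescent ATP content (CellTiter-Glo, 30 min, room temperature) served as the viability measure in HRE-bla ME-180 cells exposed to compounds for 17 hrs in low-serum medium (0.5% dialyzed FBS).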

[12] = qHTS assay to identify small molecule agonists of H2AX (AID 1224845; active means well fitted activation curve with a large enough effect in the signal ratio in the repeat runs, not every such curve was filed as active; the % refers to the signal ratio)
Summary of the method: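 Wild-type CHO-K1 cells plated overnight, then exposed 3 hr at 37C to compounds at 15 concentrations (0.76% DMSO). Lysed, then HTRF anti-pH2AX(S139)-cryptate/anti-H2AX-d2 detection after 24 hr at room temperature; emissions 665 and 620 nm.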

[13] = qHTS assay to identify small molecule agonists of the hypoxia (HIF-1) signaling pathway (AID 1224846; active means well fitted activation curve with a large enough effect in the signal ratio in the repeat runs, not every such curve was filed as active; the % refers to the signal ratio)
Summary of the method: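 Measured by blue/green FRET after loading CCF4-AM: beta-lactamase expressed from a hypoxia response element in ME-180 cells. Test agents were delivered in DMSO and left 17 hrs; cells had been plated 5 hrs earlier in low-serum (0.5% dialyzed FBS) medium.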

[14] = qHTS assay to identify small molecule agonists of H2AX - cell viability counter screen (AID 1224847; calls by dose curve; further: top concentration of the series differs between compounds; nearly all actives have a fitted effect of over 30% in size)
Summary of the method: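 For this counter screen, overnight-attached CHO-K1 cells received test compounds (15 concentrations, 0.76% DMSO final); 3 hr later at 37C, CellTiter-Glo reagent was added and luminescence recorded after 30 min at room temperature.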

[15] = qHTS RealTime-Glo MT Cell Viability Assay in HepG2 cells - 24 hour (AID 1224867); further: nearly all actives have a fitted effect of over 50% in size
Summary of the method: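 Real-time, nonlytic viability: 600 HepG2 cells/well mixed with NanoLuc enzyme plus prosubstrate; 5 h settle, compound (DMSO) added by pintool; luminescence monitored over 40 h at 37 C.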

[16] = qHTS assay to identify small molecule antagonists of the estrogen related receptor signaling pathway with the pleiotropic PPARgamma coactivator (PGC) from Tox21 10K library - cell viability counter screen (AID 1224840; active means well fitted cell-killing curve with a large enough effect in the repeat runs, not every such curve was filed as active; further: nearly all actives have a fitted effect of over 40% in size)
Summary of the method: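 Compounds in DMSO, alongside positive and negative controls, were pinned onto PGC/ERR cells (2,000 per well). Exposure lasted 17.5 hours at 37 C, followed by a 30-minute CellTiter-Fluor incubation and fluorescence reading.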

[17] = qHTS assay to identify small molecule antagonists of the constitutive androstane receptor (CAR) signaling pathway - cell viability counter screen (AID 1224837); further: nearly all actives have a fitted effect of over 45% in size
Summary of the method: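 Fluorescence from CellTiter-Fluor served as the viability signal. Human hepatoma HepG2 cells stably bearing hCAR and CYP2B6-2.2kb received compound plus CITCO (50 nM final) for 23 hr.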

[18] = qHTS assay to identify small molecule antagonists of the estrogen related receptor signaling pathway with the pleiotropic PPARgamma coactivator (PGC) from Tox21 10K library (AID 1224841; call rule not given here)
Summary of the method: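 Compound exposure ran 18 hours at 37 C in PGC/ERR cells (2,000/well) that had first rested 6 hours in a 37 C/5% CO2 incubator. Luciferase activity was then detected with One-Glo after a 30-minute room-temperature step.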

[19] = qHTS assay to identify small molecule antagonists of the estrogen related receptor (ERR) signaling pathway from Tox21 library (AID 1224848); further: nearly all actives have a fitted effect of over 50% in size
Summary of the method: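 Cells: ERR line, 2,000/well; 6 h preincubation 37 C/5% CO2. Cpd in DMSO via pin tool; 18 h, 37 C. ONE-Glo, 30 min RT, luminescence.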

[20] = qHTS assay to identify small molecule agonists of the estrogen related receptor (ERR) signaling pathway from Tox21 library (AID 1224849; calls by dose curve; further: nearly all actives have a fitted effect of over 15% in size); conditions: ERR reporter cell line, ONE-Glo luciferase, 18 h; at 92.4 µM (top of the series) unless noted
Summary of the method: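 We plated ERR reporter cells, waited 6 h, added compounds in DMSO by pin tool and incubated them 18 h at 37 C. ONE-Glo was then added and luminescence read after 30 min.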

Chain of Nuclear receptor subfamily 1 group I member 3 (Homo sapiens) (Q14994 whole entry, looked up): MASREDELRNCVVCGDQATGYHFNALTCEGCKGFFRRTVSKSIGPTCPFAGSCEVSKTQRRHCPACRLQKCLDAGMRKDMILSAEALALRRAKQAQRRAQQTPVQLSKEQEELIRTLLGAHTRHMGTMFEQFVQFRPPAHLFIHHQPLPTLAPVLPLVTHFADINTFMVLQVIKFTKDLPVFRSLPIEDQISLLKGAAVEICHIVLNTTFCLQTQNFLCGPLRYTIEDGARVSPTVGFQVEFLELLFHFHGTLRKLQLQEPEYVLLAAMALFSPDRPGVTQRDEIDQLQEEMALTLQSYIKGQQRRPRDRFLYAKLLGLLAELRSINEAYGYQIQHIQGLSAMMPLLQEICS
Chain of Luciferin 4-monooxygenase (Photinus pyralis) (P08659 whole entry, looked up): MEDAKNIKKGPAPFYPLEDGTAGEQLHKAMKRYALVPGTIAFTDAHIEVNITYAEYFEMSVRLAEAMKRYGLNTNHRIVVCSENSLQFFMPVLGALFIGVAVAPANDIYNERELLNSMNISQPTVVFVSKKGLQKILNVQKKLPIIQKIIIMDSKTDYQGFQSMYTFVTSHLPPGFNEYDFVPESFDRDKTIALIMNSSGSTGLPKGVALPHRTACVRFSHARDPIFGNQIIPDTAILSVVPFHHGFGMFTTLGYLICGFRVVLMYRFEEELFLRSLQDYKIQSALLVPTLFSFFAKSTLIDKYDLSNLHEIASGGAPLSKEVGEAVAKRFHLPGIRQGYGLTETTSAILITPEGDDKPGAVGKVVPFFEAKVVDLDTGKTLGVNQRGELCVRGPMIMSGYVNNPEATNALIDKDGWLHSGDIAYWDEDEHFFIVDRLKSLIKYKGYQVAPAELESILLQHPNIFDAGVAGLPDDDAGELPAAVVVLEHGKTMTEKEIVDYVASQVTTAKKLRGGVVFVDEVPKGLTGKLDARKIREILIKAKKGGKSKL
Chain of Thyrotropin receptor (Homo sapiens) (P16473 whole entry, looked up): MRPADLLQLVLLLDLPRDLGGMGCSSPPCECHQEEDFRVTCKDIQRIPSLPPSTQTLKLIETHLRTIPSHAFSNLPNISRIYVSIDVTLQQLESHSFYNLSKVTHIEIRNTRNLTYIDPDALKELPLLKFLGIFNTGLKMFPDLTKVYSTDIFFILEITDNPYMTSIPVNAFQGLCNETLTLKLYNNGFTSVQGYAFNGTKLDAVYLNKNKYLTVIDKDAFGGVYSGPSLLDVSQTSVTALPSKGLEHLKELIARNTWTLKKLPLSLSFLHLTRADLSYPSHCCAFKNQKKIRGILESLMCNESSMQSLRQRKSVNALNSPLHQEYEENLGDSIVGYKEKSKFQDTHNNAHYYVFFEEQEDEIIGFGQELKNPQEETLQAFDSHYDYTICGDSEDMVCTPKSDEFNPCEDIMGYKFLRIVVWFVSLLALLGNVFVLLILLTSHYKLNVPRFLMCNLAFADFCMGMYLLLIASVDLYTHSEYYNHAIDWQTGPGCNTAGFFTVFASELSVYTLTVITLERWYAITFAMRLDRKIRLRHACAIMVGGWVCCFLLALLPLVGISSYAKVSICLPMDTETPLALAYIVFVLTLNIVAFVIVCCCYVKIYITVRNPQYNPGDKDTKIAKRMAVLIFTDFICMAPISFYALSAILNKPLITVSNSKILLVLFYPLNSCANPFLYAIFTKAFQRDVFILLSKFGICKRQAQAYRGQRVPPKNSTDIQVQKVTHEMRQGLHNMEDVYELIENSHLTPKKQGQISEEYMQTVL

Structure (SMILES) | outcome [1] | outcome [2] | outcome [3] | Potency [4] | outcome [5] | Potency [6] | outcome [7] | Potency [8] | Potency [9] | outcome [10] | outcome [11] | outcome [12] | outcome [13] | outcome [14] | outcome [15] | outcome [16] | outcome [17] | outcome [18] | Potency [19] | activity change, positive = activation [20]
CCN1CCCC1CN (stereo unspecified) | inactive | inactive | inactive | inactive | inactive | inactive | inactive | inactive | inactive | inactive | inactive | inactive | inactive | inactive | inactive | – | – | – | – | –
Cc1c(NC(=O)c2cccnc2)c(=O)n(-c2ccccc2)n1C | inactive | inactive | inactive | inactive | inactive | inactive | inactive | inactive | inactive | inactive | inactive | inactive | – | inactive | inactive | – | – | – | – | –
CCCC(CC)c1ccccc1 (stereo unspecified) | inactive | inactive | inactive | inactive | inactive | inactive | inactive | inactive | inactive | inactive | inactive | inactive | inactive | inactive | inactive | inactive | – | – | – | –
C=CCN1C[C@H](C(=O)N(CCCN(C)C)C(=O)NCC)C[C@@H]2c3cccc4[nH]cc(c34)C[C@H]21 | inactive | inactive | inactive | inactive | inactive | inactive | inactive | inactive | inactive | inactive | – | inactive | inactive | – | inactive | inactive | – | – | – | –
CC(=O)CCc1ccc(OC(C)=O)cc1 | inactive | – | inactive | inactive | inactive | inactive | inactive | inactive | inactive | inactive | inactive | inactive | inactive | inactive | inactive | inactive | inactive | – | – | –
ONc1ccccc1 | inactive | inactive | inactive | 24.1 µM (active) | inactive | 22.2 µM (active) | inactive | inactive | 60.5 µM (active) | inactive | inactive | inactive | inactive | inactive | inactive | inactive | – | inactive | inactive | 20.7% (active)
C=C(C)[C@@H]1CC=C(C)C(=O)C1 | inactive | inactive | – | – | inactive | inactive | inactive | – | – | – | inactive | inactive | inactive | inactive | inactive | inactive | inactive | – | – | –
CN(C)CC/C=C1/c2ccccc2COc2ccc(CC(=O)O)cc21 | inactive | – | inactive | inactive | inactive | inactive | inactive | inactive | inactive | inactive | inactive | inactive | inactive | inactive | – | inactive | inactive | – | – | –
CCCCOC(=O)[C@H](C)O | inactive | inactive | inactive | inactive | inactive | inactive | inactive | inactive | inactive | – | inactive | inactive | inactive | inactive | inactive | inactive | – | – | – | –
CCN(CC)CCN | inactive | inactive | inactive | inactive | inactive | inactive | inactive | inactive | inactive | inactive | – | inactive | inactive | inactive | inactive | inactive | – | – | – | –
CCC/C=C(\C=O)CC | inactive | – | inactive | inactive | inactive | inactive | inactive | inactive | inactive | inactive | inactive | inactive | inactive | inactive | inactive | inactive | inactive | – | – | –
C#CCN[C@@H]1CCc2ccccc21 | inactive | inactive | inactive | inactive | inactive | inactive | inactive | inactive | inactive | inactive | inactive | inactive | inactive | – | inactive | – | – | – | – | –
O=C(Cl)c1ccccc1[N+](=O)[O-] | inactive | inactive | inactive | inactive | inactive | inactive | inactive | inactive | inactive | – | inactive | inactive | inactive | – | inactive | inactive | – | – | – | –
CCC(C)C(C)=O (stereo unspecified) | inactive | inactive | inactive | inactive | inactive | inactive | inactive | inactive | inactive | inactive | inactive | inactive | inactive | inactive | inactive | inactive | – | – | – | –
CCCCSCCCC | inactive | inactive | inactive | inactive | inactive | inactive | inactive | inactive | inactive | inactive | inactive | inactive | inactive | inactive | inactive | inactive | – | – | – | –
COC(C)(OC)OC | inactive | – | inactive | inactive | inactive | inactive | inactive | inactive | inactive | inactive | inactive | inactive | inactive | inactive | inactive | inactive | – | – | – | –
CCCSSCCC | inactive | – | inactive | inactive | inactive | inactive | inactive | inactive | inactive | inactive | inactive | inactive | inactive | – | inactive | – | inactive | – | – | –
